According to PubChem BioAssay AID1159580 (chemical genetic matrix, 2015):
The whole screen tested about 5,500 compounds, of which about 2,000 (36%) were called active. Inconclusive results (about 18%) are left out. Rule as the data show it: active = normalized growth mostly below about 0.91 (no sharp cut-off); inconclusive = no clear call, values can overlap the other calls; inactive = mostly above about 0.92. Some of the results follow.

Experiment: chemical genetic growth profiling, strain panel (AID 1159580);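 also: tested at 20 µM; growth read once vehicle control cultures reached saturation at 30 °C; 1 = growth at the plate median or of vehicle wells; lower values mean less growth of the strain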
Settings: S. cerevisiae deletion strains, growth OD
[1] = locus YAL013W, strain DEP1, active compounds read low
[2] = locus YDR150W, strain NUM1, active compounds read low
[3] = locus YGR078C, strain PAC10, active compounds read low
[4] = locus YNL153C, strain GIM3, active compounds read low
[5] = locus YPL241C, strain CIN2, active compounds read low

Measured: normalized growth

Nc1ccc(C(=O)/C(=C\c2cccc([N+](=O)[O-])c2)C(=O)c2ccc(-c3ccccc3)cc2)cc1
inactive: [1] 0.99 | locus YBR229C, strain ROT2, active compounds read low 0.984 | locus YDL101C, strain DUN1, active compounds read low 0.997 | [2] 0.975 | locus YEL061C, strain CIN8, active compounds read low 0.999 | [3] 0.997 | locus YHR030C, strain SLT2, active compounds read low 0.869 | locus YHR087W, strain rtc3, active compounds read low 0.993 | locus YJL187C, strain SWE1, active compounds read low 1 | locus YJR043C, strain POL32, active compounds read low 0.979 | locus YJR075W, strain HOC1, active compounds read low 0.997 | locus YKL190W, strain CNB1, active compounds read low 0.997 | locus YLR039C, strain RIC1, active compounds read low 1 | locus YLR058C, strain SHM2 (second series), active compounds read low 0.987 | locus YLR085C, strain ARP6, active compounds read low 0.877 | locus YLR262C, strain YPT6, active compounds read low 0.915 | locus YML094W, strain GIM5, active compounds read low 0.993 | locus YMR219W, strain ESC1, active compounds read low 0.988 | locus YMR263W, strain SAP30, active compounds read low 1.01 | [4] 0.966 | locus YNL298W, strain CLA4 (second series), active compounds read low 0.936 | locus YNL322C, strain KRE1, active compounds read low 0.971 | locus YNR030W, strain Alg12, active compounds read low 0.955 | locus YPL055C, strain LGE1, active compounds read low 1 | [5] 0.949 | locus YPR135W, strain CTF4, active compounds read low 0.945

CCN1C[C@]2(C)CC[C@H](O)[C@@]34C5C[C@@H]6[C@@H](OC)C[C@@](O)(C5[C@H]6O)[C@@H](CC23)C14 (some centres not stated)
inactive: [1] 1.01 | locus YAL040C, strain CLN3, active compounds read low 1 | locus YCL061C, strain MRC1 (second series), active compounds read low 1 | [2] 0.996 | locus YDR363W, strain ESC2, active compounds read low 1.03 | locus YER002W, strain NOP16, active compounds read low 1.01 | [3] 0.999 | locus YGR229C, strain SMI1, active compounds read low 1.02 | locus YMR307W, strain GAS1, active compounds read low 0.999 | locus YNL128W, strain TEP1, active compounds read low 1 | [4] 1.01 | locus YNL175C, strain NOP13, active compounds read low 1.01 | locus YNL197C, strain WHI3, active compounds read low 1.01 | locus YNL224C, strain SQS1, active compounds read low 0.997 | locus YOR083W, strain WHI5 (second series), active compounds read low 1.01 | [5] 1
